A number with no mark means an inactive call.
Test system: Vero E6 infected with SARS-CoV-2
Assay: inhibition of SARS-CoV-2 cytopathic effect; higher = more antiviral protection, active = above 15
Settings: 48 h

| Compound | inhibition of SARS-CoV-2 cytopathic effect (1 nM) | inhibition of SARS-CoV-2 cytopathic effect (8.33 nM) | inhibition of SARS-CoV-2 cytopathic effect (100 nM) | inhibition of SARS-CoV-2 cytopathic effect (833.33 nM) | inhibition of SARS-CoV-2 cytopathic effect (10000 nM) |
| --- | --- | --- | --- | --- | --- |
| CO[C@H]1CC[C@@H](C(=O)c2ccc3nc4c(cc3c2)CCCO4)CC1 | -1.37% | 0.02% | -1.45% | -0.98% | -2.81% |
| O=C(O)COc1ccc(/C=C2\SC(=O)NC2=O)cc1 | 0.12% | 0.67% | 5.3% | 4.16% | -0.64% |
| Cc1ccc(=O)n(-c2ccc(O)cc2)c1 | -3.24% | -0.95% | 1.12% | 2.81% | 1.12% |
| CCOc1ccc(NC(C)=O)cc1 [phenacetin] | 0.72% | -3.1% | 1.64% | 0.87% | 0.81% |
| CC(=O)Nc1ccc(C(=O)NC(C)(C)C)cc1 | -4.86% | -3.67% | -1.32% | -3.41% | -0.2% |
| C=C1C[C@@]2(O)O[C@@]3(C[C@H]2C(C)C)[C@@H](C)CC[C@@H]13 [curcumol] | -2.21% | -1.48% | 1.91% | 0.52% | -2.49% |
| CNCC(=O)O [sarcosine] | 0.02% | 0.73% | 0.05% | 2.03% | 0.53% |
| Cc1ccc(S(=O)(=O)Nc2ccc3c(c2)c(C(=O)C(F)(F)F)cn3CC(=O)N[C@@H](CC(C)C)C(=O)O)cc1 | 0.38% | -1.93% | -1.37% | 0.8% | 3.55% |
| O=[N+]([O-])O[C@H]1CO[C@H]2[C@@H]1OC[C@H]2O[N+](=O)[O-] [isosorbide-dinitrate] | -1.2% | 2.2% | 2.2% | 1.87% | 3.34% |
| NCC(=O)N1C[C@H](NC(=O)c2ccccc2)C[C@H]1C(=O)O [danegaptide] | -2% | -0.68% | 1.14% | -0.88% | 3.55% |
| CC(=O)N1CC[N+](C)(C)CC1 [4-acetyl-1,1-dimethylpiperazinium] | 0.03% | -1.23% | 0.82% | 1.13% | 0.5% |
| CC(C)(C)CCN1C[C@@H]2[C@@H](CNC(=O)c3cc(Cl)cc(Cl)c3)[C@@H]2C1 | 2.47% | 2.05% | 1.76% | 2.2% | -10.4% |
| CNC(=O)c1c(I)c(NC(C)=O)c(I)c(C(=O)O)c1I [iothalamic-acid-d3] | -5.17% | -2.14% | -1.59% | 0.31% | -1.65% |
| N#Cc1ccc(Oc2ccc3c(c2)COB3O)cc1 [crisaborole] | 0.74% | 0.97% | 1.46% | -0.75% | 4.65% |
| Cc1cc(-c2ccccc2)nnc1NCCN1CCOCC1 [minaprine] | 0.27% | 0.75% | -0.02% | 1.16% | 1.01% |
| O=C(O)c1ccccc1Nc1cccc(OCc2ccc3ccccc3n2)c1 | -0.27% | 2.38% | 0.56% | 0.3% | -0.51% |
| CN1C2CCC1CC(OC(c1ccccc1)c1ccc(Cl)cc1)C2 (stereo not given) | 5.63% | 6.26% | -1.76% | -2.87% | 17.4% (active) |
| COc1cc(OC)c2c(=O)[nH]c(-c3cc(C)c(OCCO)c(C)c3)nc2c1 [apabetalone] | -0.27% | 0.93% | 2.32% | -1.57% | -0.84% |
| NC(=O)c1ccccc1O [salicylamide] | -0.95% | 2.62% | 5.65% | 3.83% | 0.13% |
| O=[N+]([O-])c1ccc2c(c1)S(=O)(=O)C=C2 [stattic] | -2.62% | -2.1% | -5.02% | 5.41% | -2.07% |
| CCc1nn(CCO)c(CC)c1Oc1cc(C#N)cc(C#N)c1 [lersivirine] | 2.25% | 2.52% | 2.57% | 0.87% | 2.19% |

| Compound | inhibition of SARS-CoV-2 cytopathic effect (1 nM) | inhibition of SARS-CoV-2 cytopathic effect (8.33 nM) | inhibition of SARS-CoV-2 cytopathic effect (100 nM) | inhibition of SARS-CoV-2 cytopathic effect (833.33 nM) | inhibition of SARS-CoV-2 cytopathic effect (10000 nM) |
| --- | --- | --- | --- | --- | --- |
| CNNCc1ccc(C(=O)NC(C)C)cc1 [procarbazine] | -1.55% | 4.48% | -0.09% | 2.14% | 0.27% |
| CCCn1c(=O)c2[nH]cnc2n(-c2ccc(Cl)cc2)c1=O [arofylline] | -3.55% | -1.13% | 0.16% | -6.97% | -3.81% |
| CCCC(=O)OCOC(=O)C1=C(C)NC(C)=C(C(=O)OC)C1c1cccc(Cl)c1Cl (stereo not given) [cleviprex] | 3.04% | 3.86% | 2.92% | 0.61% | 4.07% |
| CCn1c(N)c(C(=O)NC)c(=O)c2ccc(C#C[C@@](C)(O)COC)nc21 | 0.13% | -0.62% | -1.69% | 0.68% | 6.9% |
| N#Cc1c(N(CC(=O)O)CC(=O)O)sc(C(=O)O)c1CC(=O)O [Strontium Ranelate] | 1.28% | 2.01% | 0.58% | 5.99% | 1.75% |
| CC(O)(CS(=O)(=O)c1ccc(F)cc1)C(=O)Nc1ccc(C#N)c(C(F)(F)F)c1 (stereo not given) [bicalutamide] | -2.58% | -1.35% | 0.77% | -0.42% | -0.92% |
| CO/N=C(\C(=O)N[C@@H]1C(=O)N2C(C(=O)OCOC(=O)C(C)(C)C)=C(C)CS[C@H]12)c1csc(N)n1 [cefetamet-pivoxil] | -1.77% | -0.88% | -2.82% | -0.78% | -2.04% |
| O=C(Nc1cccc(Cl)c1)Nc1ncc(CCNc2ncnc3ccsc23)s1 | 0.21% | 0.43% | 3.34% | -0.89% | -1.37% |
| Nc1ccn([C@@H]2CS[C@H](CO)O2)c(=O)n1 [lamivudine] | -0.38% | 0.6% | -0.56% | -0.22% | 4.96% |
| CC/C(=C(/c1ccc(OCCN(C)C)cc1)c1cccc(O)c1)c1ccccc1 [droloxifene] | 0.66% | -1.2% | 1.69% | 0.64% | 34.5% (active) |
| C[C@]12CC[C@H](O)C[C@H]1CC[C@@H]1[C@@H]2CC[C@]2(C)[C@@H](c3ccc(=O)oc3)C[C@H]3O[C@]132 [resibufogenin] | -0.2% | -2.33% | -5.86% | -20.4% | -20.4% |
| C[C@@H](O[C@H]1OCCN(Cc2n[nH]c(=O)[nH]2)[C@H]1c1ccc(F)cc1)c1cc(C(F)(F)F)cc(C(F)(F)F)c1 [aprepitant] | -2.6% | -2.93% | -3.21% | -4.32% | -6.5% |
| Clc1ccc2c(c1)N=C(N1CCNCC1)c1ccccc1N2 [desmethylclozapine] | 1.9% | 0.8% | 0.19% | 2.8% | -4.43% |
| CC(C)=CCC/C(C)=C/CC/C(C)=C/CCC(=O)OC/C=C(\C)CCC=C(C)C [geranyl-farnesylacetate] | -0.32% | 0.94% | -2.76% | 0.87% | 1.54% |
| Cn1cc(-c2ccc3ncc(Cc4ccc5ncccc5c4)n3n2)cn1 | -4.59% | -2.71% | -1.81% | 2.47% | 3.49% |
| CCCN(CCC)[C@H]1CCc2ccc(O)cc2C1 [7-hydroxy-DPAT] | 0.73% | 2.39% | 0.54% | -0.29% | 0.48% |
| C=CCc1cccc(/C=N/NC(=O)CN2CCN(Cc3ccccc3)CC2)c1O | 0.07% | 0.95% | 4.72% | 0.65% | -2.23% |
| CC1(C)S[C@@H]2[C@H](NC(=O)[C@H](NC(=O)N3CCNC3=O)c3ccccc3)C(=O)N2[C@H]1C(=O)O [azlocillin] | -1.64% | -1.64% | 1.05% | -1.76% | -1.54% |
| c1cncc(CN2CCC(n3ncc4c(N5CCOCC5)nc(-c5ccc6[nH]ccc6c5)nc43)CC2)c1 | 1.62% | 0.29% | 2.14% | 12.2% | 17.7% (active) |
| CCNC(=O)[C@@H]1CCCN1C(=O)[C@H](CCCNC(=N)N)NC(=O)[C@H](CC(C)C)NC(=O)[C@@H](CC(C)C)NC(=O)[C@H](Cc1ccc(O)cc1)NC(=O)[C@H](CO)NC(=O)[C@H](Cc1c[nH]c2ccccc12)NC(=O)[C@H](Cc1c[nH]cn1)NC(=O)[C@@H]1CCC(=O)N1 [leuprolide] | -3.75% | 3.77% | 3.45% | 0.4% | -1.48% |

From the supplement of paper PMC13380429
